Results published in PubChem BioAssay AID1159580 (chemical genetic matrix, 2015).
“And” between values parts separate entries of the source, which are not always exact repeats. Equal values may be shown once. Screen size: about 5,500 compounds; about 2,000 (36%) were called active. About 18% were inconclusive and are not listed. No stated cut-off is given here; in the data, active means normalized growth mostly below about 0.91 (no sharp cut-off); inconclusive means no clear call, values can overlap the other calls; inactive means mostly above about 0.92. This is one part of the list.

Assay: chemical genetic growth profiling, strain panel (AID 1159580);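 further: tested at 20 µM; growth read once vehicle control cultures reached saturation at 30 °C; 1 = growth at the plate median or of vehicle wells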
Conditions: S. cerevisiae deletion strains, growth OD

Measured: normalized growth

COc1cc(O)c2c(=O)cc(C)oc2c1CC=C(C)C
0.78 (active) and 0.962 (inactive): locus YJL095W, strain BCK1, stronger effect = lower value
active: locus YAL013W, strain DEP1, stronger effect = lower value 0.864 | locus YCL029C, strain bik1, stronger effect = lower value 0.872 | locus YDL035C, strain GPR1, stronger effect = lower value 0.805 | locus YDL074C, strain BRE1, stronger effect = lower value 0.748 | locus YDL192W, strain arf1, stronger effect = lower value 0.814 | locus YDR101C, strain arx1, stronger effect = lower value 0.89 | locus YDR137W, strain rgp1, stronger effect = lower value 0.817 | locus YDR162C, strain NBP2, stronger effect = lower value 0.696 | locus YDR195W, strain ref2 1.17 [resistant] | locus YDR318W, strain mcm21, stronger effect = lower value 0.806 | locus YDR392W, strain spt3, stronger effect = lower value 0.496 | locus YDR502C, strain sam2, stronger effect = lower value 0.909 | locus YER167W, strain BCK2, stronger effect = lower value 0.893 | locus YGL086W, strain mad1, stronger effect = lower value 0.876 | locus YHR013C, strain ard1, stronger effect = lower value 1.21 [resistant] | locus YHR129C, strain ARP1, stronger effect = lower value 0.919 | locus YIL066C, strain RNR3, stronger effect = lower value 0.781 | locus YIL125W, strain kgd1, stronger effect = lower value 0.93 | locus YIR030C, strain dcg1, stronger effect = lower value 0.92 | locus YJL095W, strain BCK1 (second series), stronger effect = lower value 0.905 | locus YJL129C, strain trk1, stronger effect = lower value 0.867 | locus YKR001C, strain vps1, stronger effect = lower value 0.806 | locus YLR113W, strain HOG1, stronger effect = lower value 0.838 | locus YLR262C, strain YPT6 (second series), stronger effect = lower value 0.827 | locus YLR268W, strain sec22, stronger effect = lower value 0.816 | locus YLR320W, strain mms22, stronger effect = lower value 0.83 | locus YLR330W, strain CHS5, stronger effect = lower value 0.811 | locus YLR342W, strain FKS1 (second series), stronger effect = lower value 0.78 | locus YLR371W, strain rom2, stronger effect = lower value 0.831 | locus YLR418C, strain cdc73, stronger effect = lower value 0.628 | locus YML032C, strain rad52, stronger effect = lower value 0.858 | locus YMR058W, strain fet3, stronger effect = lower value 0.845 | locus YMR205C, strain PFK2, stronger effect = lower value 0.849 | locus YNL071W, strain lat1, stronger effect = lower value 0.847 | locus YNL233W, strain BNI4, stronger effect = lower value 0.852 | locus YNL307C, strain MCK1, stronger effect = lower value 0.618 | locus YOL147C, strain pex11, stronger effect = lower value 0.818 | locus YOR144C, strain elg1, stronger effect = lower value 0.919 | locus YOR184W, strain ser1, stronger effect = lower value 0.587 | locus YPR163C, strain tif3, stronger effect = lower value 0.776 | strain wtn01, stronger effect = lower value 0.852
inactive: locus YAL021C, strain ccr4, stronger effect = lower value 0.99 | locus YAL026C, strain drs2, stronger effect = lower value 0.996 | locus YAL030W, strain snc1, stronger effect = lower value 0.967 | locus YBL061C, strain skt5, stronger effect = lower value 0.96 | locus YBR009C, strain hhf1, stronger effect = lower value 0.917 | locus YBR021W, strain FUR4, stronger effect = lower value 0.9 | locus YBR023C, strain chs3, stronger effect = lower value 0.941 | locus YBR171W, strain sec66, stronger effect = lower value 0.968 | locus YBR229C, strain ROT2, stronger effect = lower value 0.93 | locus YBR231C, strain swc5, stronger effect = lower value 0.98 | locus YBR279W, strain paf1, stronger effect = lower value 0.991 | locus YCL011C, strain gbp2, stronger effect = lower value 0.962 | locus YCL016C, strain dcc1, stronger effect = lower value 0.953 | locus YCL069W, strain vba3, stronger effect = lower value 0.997 | locus YCR088W, strain abp1, stronger effect = lower value 0.982 | locus YDL005C, strain med2, stronger effect = lower value 1.03 | locus YDL040C, strain nat1, stronger effect = lower value 0.986 | locus YDL101C, strain DUN1, stronger effect = lower value 0.954 | locus YDL185W, strain tfp1, stronger effect = lower value 0.929 | locus YDR001C, strain nth1, stronger effect = lower value 0.979 | locus YDR069C, strain doa4, stronger effect = lower value 0.97 | locus YDR150W, strain NUM1, stronger effect = lower value 0.946 | locus YDR159W, strain sac3, stronger effect = lower value 0.959 | locus YDR297W, strain sur2, stronger effect = lower value 0.967 | locus YDR334W, strain swr1, stronger effect = lower value 0.984 | locus YDR335W, strain msn5, stronger effect = lower value 0.986 | locus YDR388W, stronger effect = lower value 0.943 | locus YEL003W, strain gim4, stronger effect = lower value 0.957 | locus YEL037C, strain rad23, stronger effect = lower value 0.984 | locus YEL061C, strain CIN8 (second series), stronger effect = lower value 0.993 | locus YEL061C, strain CIN8, stronger effect = lower value 0.941 | locus YER015W, strain faa2, stronger effect = lower value 0.977 | locus YER016W, strain bim1, stronger effect = lower value 0.965 | locus YER110C, stronger effect = lower value 0.947 | locus YER111C, strain swi4, stronger effect = lower value 1.01 | locus YER155C, strain BEM2 (second series), stronger effect = lower value 0.903 | locus YER155C, strain BEM2, stronger effect = lower value 0.928 | locus YFR010W, strain ubp6, stronger effect = lower value 1 | locus YGL078C, strain dbp3, stronger effect = lower value 0.971 | locus YGL167C, strain pmr1, stronger effect = lower value 0.952 | locus YGL173C, strain kem1, stronger effect = lower value 0.982 | locus YGL227W, strain vid30, stronger effect = lower value 1 | locus YGL240W, strain doc1, stronger effect = lower value 0.987 | locus YGL248W, strain PDE1, stronger effect = lower value 0.898 | locus YGL253W, strain hxk2, stronger effect = lower value 0.99 | locus YGR078C, strain PAC10, stronger effect = lower value 0.874 | locus YGR135W, strain pre9, stronger effect = lower value 1 | locus YGR252W, strain gcn5, stronger effect = lower value 0.839 | locus YHR027C, strain rpn1, stronger effect = lower value 0.985 | locus YHR030C, strain SLT2, stronger effect = lower value 0.95 | locus YHR079C, strain IRE1 (second series), stronger effect = lower value 0.949 | locus YHR079C, strain IRE1, stronger effect = lower value 0.953 | locus YHR094C, strain hxt1, stronger effect = lower value 0.941 | locus YHR142W, strain chs7, stronger effect = lower value 0.884 | locus YHR200W, strain rpn10, stronger effect = lower value 0.952 | locus YIL073C, strain SPO22, stronger effect = lower value 0.849 | locus YJL092W, strain hpr5, stronger effect = lower value 0.985 | locus YJL115W, strain asf1, stronger effect = lower value 1.02 | locus YJL134W, strain LCB3, stronger effect = lower value 0.946 | locus YJL154C, strain vps35, stronger effect = lower value 1 | locus YJL164C, strain tpk1, stronger effect = lower value 0.941 | locus YJL166W, strain qcr8, stronger effect = lower value 0.967 | locus YJL168C, strain set2, stronger effect = lower value 0.965 | locus YJL187C, strain SWE1 (second series), stronger effect = lower value 0.943 | locus YJR043C, strain POL32, stronger effect = lower value 0.87 | locus YJR066W, strain TOR1, stronger effect = lower value 0.929 | locus YKL009W, strain mrt4, stronger effect = lower value 0.897 | locus YKL068W, stronger effect = lower value 0.945 | locus YKL085W, strain MDH1 (second series), stronger effect = lower value 0.936 | locus YKL085W, strain MDH1, stronger effect = lower value 0.936 | locus YKL160W, strain elf1, stronger effect = lower value 0.945 | locus YKR026C, strain gcn3, stronger effect = lower value 0.986 | locus YKR091W, strain srl3, stronger effect = lower value 0.978 | locus YLL001W, strain dnm1, stronger effect = lower value 0.982 | locus YLL026W, stronger effect = lower value 0.974 | locus YLL041C, strain sdh2, stronger effect = lower value 0.96 | locus YLR027C, strain aat2, stronger effect = lower value 0.972 | locus YLR039C, strain RIC1, stronger effect = lower value 0.797 | locus YLR058C, strain SHM2, stronger effect = lower value 0.912 | locus YLR102C, strain apc9, stronger effect = lower value 0.945 | locus YLR221C, strain rsa3, stronger effect = lower value 0.942 | locus YLR258W, strain gsy2, stronger effect = lower value 0.972 | locus YLR262C, strain YPT6, stronger effect = lower value 0.674 | locus YLR342W, strain FKS1, stronger effect = lower value 0.929 | locus YLR357W, strain rsc2, stronger effect = lower value 1.06 | locus YLR370C, strain arc18, stronger effect = lower value 0.97 | locus YLR384C, strain iki3, stronger effect = lower value 0.991 | locus YML016C, strain PPZ1, stronger effect = lower value 0.944 | locus YML120C, strain ndi1, stronger effect = lower value 0.976 | locus YML124C, strain tub3, stronger effect = lower value 0.945 | locus YMR078C, strain ctf18, stronger effect = lower value 0.919 | locus YMR125W, strain sto1, stronger effect = lower value 0.997 | locus YMR129W, stronger effect = lower value 0.979 | locus YMR223W, strain ubp8, stronger effect = lower value 0.911 | locus YMR231W, strain pep5, stronger effect = lower value 1.01 | locus YMR307W, strain GAS1, stronger effect = lower value 0.668 | locus YNL067W, strain RPL9B, stronger effect = lower value 1 | locus YNL153C, strain GIM3, stronger effect = lower value 0.926 | locus YNL183C, strain NPR1, stronger effect = lower value 0.935 | locus YNL209W, strain ssb2, stronger effect = lower value 0.973 | locus YNL248C, strain rpa49, stronger effect = lower value 1.04 | locus YNL250W, strain rad50, stronger effect = lower value 0.977 | locus YNL271C, strain bni1, stronger effect = lower value 0.953 | locus YNL298W, strain CLA4, stronger effect = lower value 0.923 | locus YNL322C, strain KRE1 (second series), stronger effect = lower value 0.998 | locus YNR049C, strain mso1, stronger effect = lower value 0.996 | locus YNR052C, strain pop2, stronger effect = lower value 0.988 | locus YOL012C, strain htz1 0.465 | locus YOR001W, strain rrp6, stronger effect = lower value 0.989 | locus YOR061W, strain CKA2, stronger effect = lower value 0.92 | locus YOR069W, strain VPS5, stronger effect = lower value 0.964 | locus YOR070C, strain gyp1, stronger effect = lower value 0.982 | locus YOR080W, strain dia2, stronger effect = lower value 0.993 | locus YOR083W, strain WHI5, stronger effect = lower value 0.97 | locus YOR106W, strain vam3, stronger effect = lower value 0.971 | locus YOR136W, strain idh2, stronger effect = lower value 0.963 | locus YOR231W, strain MKK1, stronger effect = lower value 0.941 | locus YOR265W, strain rbl2, stronger effect = lower value 0.973 | locus YOR270C, strain vph1, stronger effect = lower value 0.837 | locus YOR290C, strain snf2, stronger effect = lower value 0.941 | locus YOR316C, strain cot1, stronger effect = lower value 0.944 | locus YPL051W, strain arl3, stronger effect = lower value 0.936 | locus YPL078C, strain atp4, stronger effect = lower value 0.959 | locus YPL106C, strain sse1, stronger effect = lower value 0.954 | locus YPL240C, strain hsp82, stronger effect = lower value 0.965 | locus YPL256C, strain CLN2, stronger effect = lower value 0.933 | locus YPR119W, strain clb2, stronger effect = lower value 0.951 | locus YPR141C, strain kar3, stronger effect = lower value 0.93 | locus YPR167C, strain met16, stronger effect = lower value 0.937
